PubChem BioAssay
Calls of active or inactive are those of the source.

Columns and labels:
[1] = test system: Plasmodium falciparum Sir2 (PF13_0152, Sir2A); assay: pfSir2 binders on small-molecule microarrays, primary screen, biochemical, small-molecule microarray, 635 nm fluorescence (AID 1098); details: small-molecule microarray binding, fluorescence 635 nm; higher = more signal;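 further: score merges spot fluorescence intensity with its signal-to-noise ratio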
[2] = small-molecule microarray binders of probe aDKK1, primary screen, biochemical, biotinylated probe, 635/667 nm fluorescence (AID 1099); details: higher = more signal;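 further: score merges 667nm spot fluorescence with signal to noise across triplicate slides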
[3] = small-molecule microarray binders of probe aCHRDL2, primary screen, biochemical, biotinylated probe, 635/667 nm fluorescence (AID 1100); details: higher = more signal
[4] = splicing luciferase reporter signal modulators, primary screen, spliceosome inhibition project, cell-based, HEK293, splice +/- reporter (AID 1101); details: luminescence, 24 h, higher = more signal, called active from +8 up or from −8 down;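 further: HEK293 cells carrying a splicing-competent luciferase reporter gene; test concentration not given here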
[5] = target: Fibroblast growth factor 10 (Homo sapiens) (UniProt O15520); assay: FGF10 binders on small-molecule microarrays, primary screen, biochemical, small-molecule microarray, 635 nm fluorescence (AID 1102); details: FGF10 binding, fluorescence 635 nm, higher = more signal
Fibroblast growth factor 10 (Homo sapiens), sequence (O15520 whole entry, looked up): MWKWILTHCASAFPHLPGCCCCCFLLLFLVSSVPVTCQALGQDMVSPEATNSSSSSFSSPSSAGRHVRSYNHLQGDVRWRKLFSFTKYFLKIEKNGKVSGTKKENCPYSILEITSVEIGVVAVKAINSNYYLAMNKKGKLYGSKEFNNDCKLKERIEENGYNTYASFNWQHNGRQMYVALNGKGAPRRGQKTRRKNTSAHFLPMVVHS

[6] = test system: glycogen synthase kinase-3 (GSK3A per assay name; protocol says GSK3B); assay: GSK3 binders on small-molecule microarrays, primary screen, biochemical, small-molecule microarray, 635 nm fluorescence, GSK3A (AID 1103); details: small-molecule microarray binding, fluorescence 635 nm; higher = more signal; further: the record names both GSK3A and GSK3B
[7] = target: Epidermal growth factor receptor (Homo sapiens) (UniProt P00533); assay: EGFR binders on small-molecule microarrays, primary screen, biochemical, small-molecule microarray, 635 nm fluorescence (AID 1104); details: EGFR binding, higher = more signal;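 further: score merges 667 nm emission intensity with spot signal to noise over triplicate slides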
Epidermal growth factor receptor (Homo sapiens), sequence (P00533 whole entry, looked up): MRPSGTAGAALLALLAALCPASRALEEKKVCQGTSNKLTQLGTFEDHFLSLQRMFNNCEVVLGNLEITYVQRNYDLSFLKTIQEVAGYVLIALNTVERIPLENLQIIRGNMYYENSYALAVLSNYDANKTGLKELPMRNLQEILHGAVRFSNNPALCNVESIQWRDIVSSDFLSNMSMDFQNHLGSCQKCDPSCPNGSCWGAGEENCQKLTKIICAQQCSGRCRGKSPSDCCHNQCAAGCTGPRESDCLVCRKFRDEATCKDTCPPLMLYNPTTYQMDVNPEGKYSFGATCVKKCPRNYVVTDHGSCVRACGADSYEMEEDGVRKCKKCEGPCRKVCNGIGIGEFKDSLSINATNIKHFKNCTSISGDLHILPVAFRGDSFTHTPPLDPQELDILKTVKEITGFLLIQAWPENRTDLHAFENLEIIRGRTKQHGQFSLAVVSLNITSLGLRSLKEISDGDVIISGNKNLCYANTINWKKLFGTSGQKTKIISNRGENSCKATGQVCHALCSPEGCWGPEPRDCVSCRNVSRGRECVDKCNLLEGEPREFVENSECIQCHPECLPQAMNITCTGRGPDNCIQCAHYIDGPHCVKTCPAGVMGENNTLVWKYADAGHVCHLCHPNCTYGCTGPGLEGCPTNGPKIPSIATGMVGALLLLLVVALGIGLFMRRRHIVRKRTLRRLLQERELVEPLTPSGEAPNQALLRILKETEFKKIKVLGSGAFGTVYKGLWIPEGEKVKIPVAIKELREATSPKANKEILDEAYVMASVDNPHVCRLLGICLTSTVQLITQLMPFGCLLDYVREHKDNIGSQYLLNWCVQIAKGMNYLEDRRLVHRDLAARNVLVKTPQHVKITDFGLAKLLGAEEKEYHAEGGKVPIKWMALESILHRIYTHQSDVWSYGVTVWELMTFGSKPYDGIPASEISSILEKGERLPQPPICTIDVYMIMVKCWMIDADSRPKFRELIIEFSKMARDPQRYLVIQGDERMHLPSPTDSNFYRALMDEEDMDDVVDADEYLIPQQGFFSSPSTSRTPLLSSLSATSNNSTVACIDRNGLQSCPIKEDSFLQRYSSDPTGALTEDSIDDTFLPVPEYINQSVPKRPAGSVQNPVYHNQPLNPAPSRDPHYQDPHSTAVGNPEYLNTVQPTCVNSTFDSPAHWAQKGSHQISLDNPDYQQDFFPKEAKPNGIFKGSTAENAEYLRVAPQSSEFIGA

[8] = target: Follistatin-related protein 3 (Homo sapiens) (UniProt O95633); assay: FSTL3 binders on small-molecule microarrays, primary screen, biochemical, small-molecule microarray, 635 nm fluorescence (AID 1105); details: FSTL3 binding, higher = more signal;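 further: score merges emission near 667 nm and signal to noise per printed spot across three slides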
Follistatin-related protein 3 (Homo sapiens), sequence (O95633 whole entry, looked up): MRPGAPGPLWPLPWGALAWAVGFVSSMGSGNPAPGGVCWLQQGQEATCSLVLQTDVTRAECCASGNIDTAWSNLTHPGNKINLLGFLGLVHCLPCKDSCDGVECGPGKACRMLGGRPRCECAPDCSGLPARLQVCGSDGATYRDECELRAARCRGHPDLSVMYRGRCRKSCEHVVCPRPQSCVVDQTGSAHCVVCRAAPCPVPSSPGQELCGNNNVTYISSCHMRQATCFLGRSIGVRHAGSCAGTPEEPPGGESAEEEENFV

[9] = target: Dickkopf-related protein 1 (Homo sapiens) (UniProt O94907); assay: DKK1 binders on small-molecule microarrays, primary screen, biochemical, small-molecule microarray, 635 nm fluorescence scan (AID 1106); details: DKK1 binding, higher = more signal;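 further: score merges emission near 667 nm with signal to noise over three replicate slides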
Dickkopf-related protein 1 (Homo sapiens), sequence (O94907 whole entry, looked up): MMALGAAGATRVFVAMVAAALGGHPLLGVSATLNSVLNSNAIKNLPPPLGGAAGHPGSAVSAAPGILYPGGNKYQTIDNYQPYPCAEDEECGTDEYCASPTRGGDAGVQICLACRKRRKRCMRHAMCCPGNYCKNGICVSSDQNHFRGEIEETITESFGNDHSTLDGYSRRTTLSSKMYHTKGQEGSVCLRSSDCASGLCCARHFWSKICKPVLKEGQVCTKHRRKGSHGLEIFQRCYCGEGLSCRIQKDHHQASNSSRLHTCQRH

[10] = test system: Inhibin beta A chain (activin A); assay: INHBA (activin A) binders on microarrays, primary screen, biochemical, small-molecule microarray, 635 nm fluorescence scan (AID 1107); details: small-molecule microarray binding, higher = more signal;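 further: mouse activin A protein probed at 4.33 µg/mL on printed slides; score merges bound-protein fluorescence near 667 nm with spot signal-to-noise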
[11] = test system: Human papillomavirus type 1a protein E7 (residues 44-93); assay: HPV1a E7 fragment binders on microarrays, primary screen, biochemical, small-molecule microarray, residues 44-93, 635 nm fluorescence (AID 1108); details: small-molecule microarray binding, fluorescence 635 nm; higher = more signal;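 further: E7 fragment applied at 1 µg/mL in TBST for 1 h at 4 C; score combines spot fluorescence with its signal to noise ratio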
[12] = modulators of HCV replicon luciferase signal, primary screen, HCV replication inhibitor project, Huh7 cells, luciferase reporter (AID 1109); details: 48 h, higher = more signal;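 further: huh7 hepatoma cells harbouring a luciferase neomycin HCV replicon reporter; luciferase luminescence as measure of HCV replicon replication; test concentration not given here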
[13] = target: Left-right determination factor 2 (Homo sapiens) (UniProt O00292); assay: LEFTY2 binders on small-molecule microarrays, primary screen, biochemical, small-molecule microarray, 635 nm fluorescence scan (AID 1110); details: LEFTY2 binding, higher = more signal
Left-right determination factor 2 (Homo sapiens), sequence (O00292 whole entry, looked up): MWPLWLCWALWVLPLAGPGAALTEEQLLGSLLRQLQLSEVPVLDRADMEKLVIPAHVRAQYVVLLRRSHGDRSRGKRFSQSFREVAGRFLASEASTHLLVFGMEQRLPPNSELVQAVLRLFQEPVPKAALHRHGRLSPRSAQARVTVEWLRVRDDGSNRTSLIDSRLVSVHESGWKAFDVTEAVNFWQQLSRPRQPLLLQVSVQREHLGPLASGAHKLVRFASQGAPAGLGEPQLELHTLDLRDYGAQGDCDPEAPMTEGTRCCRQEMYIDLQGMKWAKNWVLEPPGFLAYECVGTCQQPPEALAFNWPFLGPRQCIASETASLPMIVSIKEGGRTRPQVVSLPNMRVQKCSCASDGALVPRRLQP

[14] = target: Calmodulin-1 (Homo sapiens) (UniProt P0DP23); assay: CALM1 binders on microarrays, EGTA buffer, profiling panel, biochemical, small-molecule microarray, Cy5-labelled CALM1 (AID 1111); details: Cy5-CALM1 binding fluorescence, higher = more signal;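 further: labelled calmodulin applied in Tris saline Tween buffer holding calcium plus EGTA and DTT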
[15] = target: Calmodulin-1 (Homo sapiens) (UniProt P0DP23); assay: calcium-bound CALM1 binders on microarrays, profiling panel, artefact control for SMM control-protein annotation, biochemical, small-molecule microarray, Cy5-labelled CALM1, plus calcium (AID 1112); details: Cy5-CALM1 binding fluorescence, higher = more signal;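 further: score merges spot fluorescence with signal to noise from triplicate slides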
[16] = small-molecule microarray binders of probe aWnt5a, primary screen, biochemical, biotinylated probe, 635/667 nm fluorescence (AID 1113); details: higher = more signal;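 further: score merges 667 nm fluorescence intensity with signal-to-noise per printed feature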
[17] = small-molecule microarray binders of probe aShh, primary screen, biochemical, biotinylated probe, 635/667 nm fluorescence (AID 1114); details: higher = more signal;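 further: probe is biotin-labelled aShh protein from a stem cell growth factor screen; measures binding of labelled protein to compounds printed on the slide; score merges feature fluorescence at 667 nm with signal-to-noise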
[18] = small-molecule microarray binders of probe aNog, primary screen, biochemical, biotinylated probe, 635/667 nm fluorescence (AID 1115); details: higher = more signal;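 further: probe is biotinylated aNog protein used at 0.15 µg/mL for 1 h at 4 C; z-score combines 667 nm fluorescence of each spot with its signal to noise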
[19] = target: Torsin-1A-interacting protein 1 (Homo sapiens) (UniProt Q5JTV8); assay: LAP1 binders from COS7 cell lysate, primary screen, small-molecule microarray, 635/667 nm fluorescence (AID 1116); details: COS7-hLAP1 lysate binding, 635 nm fluorescence, higher = more signal
Torsin-1A-interacting protein 1 (Homo sapiens), sequence (Q5JTV8 whole entry, looked up): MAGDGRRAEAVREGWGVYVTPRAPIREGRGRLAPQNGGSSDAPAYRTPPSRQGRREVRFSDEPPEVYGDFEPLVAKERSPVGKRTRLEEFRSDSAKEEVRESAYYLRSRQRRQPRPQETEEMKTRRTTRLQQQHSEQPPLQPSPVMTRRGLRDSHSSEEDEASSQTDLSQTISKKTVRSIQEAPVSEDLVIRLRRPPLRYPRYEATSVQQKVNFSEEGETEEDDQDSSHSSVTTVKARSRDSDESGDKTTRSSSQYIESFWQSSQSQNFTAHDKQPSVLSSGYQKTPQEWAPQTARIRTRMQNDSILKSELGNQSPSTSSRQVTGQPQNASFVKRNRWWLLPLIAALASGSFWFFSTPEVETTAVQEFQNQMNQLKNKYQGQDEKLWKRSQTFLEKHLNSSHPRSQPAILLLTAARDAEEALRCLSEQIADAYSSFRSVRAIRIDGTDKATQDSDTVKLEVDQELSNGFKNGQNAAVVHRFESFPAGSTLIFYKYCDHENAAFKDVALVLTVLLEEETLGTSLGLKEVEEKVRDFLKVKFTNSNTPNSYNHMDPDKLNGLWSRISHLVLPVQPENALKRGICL

[20] = target: Alpha-bungarotoxin (Bungarus multicinctus) (UniProt P60615); assay: alpha-bungarotoxin binders on microarray, profiling panel, artefact control for SMM control protein annotation, biochemical, small-molecule microarray, Alexa647 label, 635/667 nm fluorescence (AID 1117); details: alpha-BTX-A647 binding fluorescence, higher = more signal
Alpha-bungarotoxin (Bungarus multicinctus), sequence (P60615 whole entry, looked up): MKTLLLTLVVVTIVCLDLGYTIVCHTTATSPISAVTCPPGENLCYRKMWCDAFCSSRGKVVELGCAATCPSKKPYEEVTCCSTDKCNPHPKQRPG

| SMILES | composite z-score [1] | composite z-score [2] | composite z-score [3] | z-score [4] | composite z-score [5] | composite z-score [6] | composite z-score [7] | composite z-score [8] | composite z-score [9] | composite z-score [10] | composite z-score [11] | z-score [12] | composite z-score [13] | composite z-score [14] | composite z-score [15] | composite z-score [16] | composite z-score [17] | composite z-score [18] | composite z-score [19] | composite z-score [20] |
| --- | --- | --- | --- | --- | --- | --- | --- | --- | --- | --- | --- | --- | --- | --- | --- | --- | --- | --- | --- | --- |
| COc1ccc(/C=C/C=O)cc1 | -0.166 | -0.201 | -0.32 | -0.903 (inactive) | 0.188 | 0.0929 | -0.0607 | 0.679 | 0.406 | 0.664 | -0.15 | 0.788 | 0.0844 | -1.14 | -0.732 | -0.228 | -0.253 | 0.148 | 0.0921 | -0.117 |
| COCCOC(=O)N1C(=O)[C@@]2(c3cc(C#CCCO)ccc31)[C@H](C(=O)N1CCCCCCC1)[C@H]1C(=O)O[C@H](c3ccccc3)[C@H](c3ccccc3)N1[C@@H]2c1ccc(OCCO)cc1 | 1.4 | 2.52 | 1.49 | 0.713 (inactive) | 0.888 | 0.704 | 1.59 | 1.55 | 1.63 | 1.67 | 1.39 | -0.616 | 1.01 | 2.13 | 1.05 | 0.933 | 0.953 | 1.99 | 3.97 | 2.01 |
| O=C1C2C=CC(C(O)CCc3ccccc3)N(Nc3ccccc3F)C2C(=O)N1c1ccccc1 (stereo not given) | 1.17 | 0.909 | 1.09 | -0.0383 (inactive) | 1.25 | 1.31 | 0.359 | 1.31 | -0.242 | 1.04 | 1.29 | -0.83 | -0.208 | 0.611 | 0.11 | 0.229 | 0.13 | 1.03 | 1 | 0.324 |
| COc1ccc(C#Cc2ccc3c(c2)[C@]2(C(=O)N3)[C@H](C(=O)NC[C@H](O)c3ccccc3)[C@H]3C(=O)O[C@H](c4ccccc4)[C@H](c4ccccc4)N3[C@@H]2c2ccc(O)cc2)cc1 | 1.16 | -0.0262 | 0.295 | -0.993 (inactive) | 1.02 | 1.16 | 0.417 | 0.768 | 0.484 | 0.0998 | 1.43 | -1.38 | 0.559 | 1.04 | -0.064 | 0.0952 | 0.0723 | 0.277 | 1.06 | 1.72 |
| CCC[C@@H]1C[C@@]1(CCC)[C@@H](NS(=O)(=O)c1cccc2cccnc12)c1ccc(Cl)cc1 | -0.318 | 0.916 | 1.1 | 0.109 (inactive) | 0.044 | -0.594 | -0.484 | -0.445 | -0.35 | 1.04 | 1.23 | -1.38 | -0.385 | 0.976 | 1.28 | 0.0839 | 0.426 | 1.1 | 0.731 | 0.6 |
| CCOC(=O)C[C@H]1[C@H](OC(=O)c2ccccc2-c2ccccc2)[C@@H](NC(=O)CC(C)C)c2cc(OCCCO)ccc2N1C(=O)Cc1ccc(OC)cc1 | 0.0681 | -0.235 | 0.0198 | -0.284 (inactive) | 0.215 | -0.199 | -0.0484 | -0.305 | -0.239 | 0.328 | -0.0946 | -1.25 | -0.262 | -0.0904 | -0.265 | -0.0953 | 0.199 | -0.326 | 0.784 | -0.213 |
| CC(C)C[C@@H]1NC(=O)[C@H](C(C)C)NC(=O)[C@@]23C(=O)N[C@@H](Cc4ccccc4)C2[C@H](C)[C@@]2(C)O[C@H]2C3/C=C/CC/C=C/CNC1=O (stereo not given in full) | 0.26 | -0.189 | -0.263 | -0.76 (inactive) | 1.16 | 0.94 | 0.467 | 1.37 | 0.384 | 1.35 | 1.35 | -1.41 | 0.413 | -0.245 | -0.736 | -0.117 | -0.283 | -0.397 | 0.268 | 0.705 |
| COc1ccc(CCNC(=O)[C@@]2(Sc3ccc(C)cc3)CC(=O)N(C3Cc4ccccc4C3)[C@@H]2c2ccc(CO)cc2I)cc1 | 1.09 | 0.736 | 0.575 | -1.27 (inactive) | -0.461 | -0.64 | -0.895 | -0.856 | -1.41 | 0.48 | 0.615 | -2.48 | -0.911 | 0.113 | 0.795 | -0.0398 | -0.0234 | 0.136 | 0.548 | 1.59 |
| O=C(NCCN1CCOCC1)C1N=C(c2ccc(OCCCO)cc2)N(c2ccccc2)O1 (stereo not given) | 0.439 | 0.273 | 0.766 | -0.764 (inactive) | 1.56 | 1.08 | 0.837 | 0.751 | 0.915 | 0.145 | 0.694 | 0.289 | 1.08 | 0.745 | -0.177 | 0.139 | -0.0457 | 0.05 | 1.68 | 1.55 |
| COCCOC(=O)N1C(=O)[C@@]2(c3cc(C#Cc4ccc(OC)cc4)ccc31)[C@H](c1ccc(OCCO)cc1)N1[C@H](c3ccccc3)[C@H](c3ccccc3)OC(=O)[C@H]1[C@@H]2C(=O)N1CCN(c2ncccn2)CC1 | -0.0214 | 0.775 | 0.257 | -0.449 (inactive) | 0.703 | 1.28 | 0.667 | 1.27 | 1.28 | -0.0857 | 0.819 | -1.45 | 1.08 | 1.12 | 0.715 | -0.0585 | -0.26 | 0.0308 | 0.391 | 0.953 |
| O=C1O[C@H](c2ccccc2)[C@H](c2ccccc2)N2[C@H]1[C@@H](C(=O)N1CCCCCCC1)[C@]1(C(=O)Nc3ccc(C#CCCO)cc31)[C@H]2c1ccccc1OCCO | 2.26 | 3.11 | 1.53 | -0.207 (inactive) | 1.76 | 1.5 | 2 | 1.79 | 2.76 | 1.84 | 1.62 | -1.53 | 1.91 | 3.03 | 1.73 | 1.69 | 3.01 | 2.38 | 5.84 | 4.84 |
